Hit rate of the full screen: of about 350,000 compounds, about 6,000 (1.7%) were called active. Inconclusive results (about 5%) are left out. The sample as a whole holds a higher share of actives than the screen did. Unmarked numbers belong to inactive results. Rule as the data show it: active = CPE inhibition above about 20% (passing the limit was not always enough); inconclusive = no clear call, values can overlap the other calls; tested in BHK-21 cells.
assay: protection of cells from dengue 2 killing – plate reader, single concentration, primary screen (AID 651640); details: DENV2-infected cells, cytopathic effect rescue, at 9.99 µM, hits give high values;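 also: 0% = median of neutral control wells and 100% = median of positive control wells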

SMILES | CPE inhibition
COC(=O)[C@@H]1[C@@H](CO)[C@@H]2Cn3c(ccc(C4=CCCC4)c3=O)[C@@H]2N1Cc1cncnc1 | -0.488%
CC(C)NC(=O)N1[C@@H]2CN(C(=O)Nc3ccc(F)cc3)c3ccccc3[C@@H]2[C@@H]1CO | 8.2%
O=C(CSc1nc2ccccc2c(=O)n1-c1ccccc1F)N1CCOCC1 | 3.85%
COC(=O)c1c(-c2ccc(OC)cc2)c2c(c3c4cc(OC)ccc4n(S(=O)(=O)c4ccc(F)cc4)c13)C(=O)N(C)C2 | 44.7% (active)
CC(C)CC#Cc1ccc([C@@H]2[C@@H](CO)N3C(=O)CN(C(=O)c4cnccn4)C[C@@H]23)cc1 | -1.01%
CCS(=O)(=O)Nc1ccc2c(c1)C(=O)N(C)[C@H]1CC[C@@H](CC(=O)N3CCCCC3)O[C@H]1CO2 | -4.09%
C/C=C/c1ccc([C@@H]2[C@@H](CO)N(C(=O)c3ccccc3)C23CN(C(C)=O)C3)cc1 | 70.8% (active)
Cc1c(CCC(=O)O)c(=O)oc2c(C)c(OCc3ccccc3Cl)ccc12 | -5.66%
CC=Cc1ccc2n(c1=O)C[C@@H]1[C@@H](CO)[C@H](C(=O)N3CCCCC3)[C@H]2N1C(=O)C1CCC1 (mixture of isomers) | 1.43%
COc1ccc(S(=O)(=O)N2C[C@@H](O)COC[C@H]3O[C@@H](CC(=O)NCCN4CCCCC4)CC[C@@H]32)cc1 | 2.39%
C[C@H](CO)N1C[C@H](C)[C@H](CN(C)Cc2ccc(-c3ccccc3)cc2)Oc2ccc(NC(=O)Nc3ccc(F)cc3)cc2CC1=O | 33.6% (active)
C[C@@H]1CN([C@@H](C)CO)C(=O)Cc2cc(NS(C)(=O)=O)ccc2O[C@H]1CN(C)C(=O)Nc1ccccc1 | 16.2%
O=C(C1CCC1)N1C[C@@H]2N[C@H](C1)C2c1ccc(-c2cncnc2)cc1 (stereo partly drawn) | 10.6%
C[C@H]1CN([C@@H](C)CO)C(=O)c2cccc(NC(=O)Nc3ccccc3)c2O[C@@H]1CN(C)C(=O)Nc1cccc2ccccc12 | 13.2%
CCC(=O)Nc1ccc2c(c1)C(=O)N(C)C[C@H](OC)[C@H](C)CN(C(=O)c1ccccc1F)[C@@H](C)CO2 | 23.7% (active)
COc1cccc(NC(=O)N(C)C[C@H]2Oc3cc(/C=C/c4ccccc4)ccc3S(=O)(=O)N([C@H](C)CO)C[C@@H]2C)c1 | 1.83%
Cc1noc(C)c1NC(=O)Nc1ccc2c(c1)CC(=O)N([C@@H](C)CO)C[C@@H](C)[C@H](CN(C)C(=O)NC1CCCCC1)O2 | 1.27%
CN(C)CC(=O)N[C@@H]1CC[C@@H](CCn2cc(C3CC3)nn2)O[C@H]1CO | 13.8%
O=C1CC2(CCCCC2)Oc2ccc(OCC(=O)N3CCOCC3)cc21 | 2.58%
Cc1ccc(S(=O)(=O)N[C@H]2CC[C@H](CC(=O)NCc3ccccc3F)O[C@@H]2CO)cc1 | 23.7% (active)
C[C@H]1CN([C@@H](C)CO)C(=O)Cc2cc(NC(=O)Cc3ccccc3)ccc2O[C@@H]1CN(C)Cc1ccc(Cl)c(Cl)c1 | 11.1%
C[C@@H]1CCCCO[C@@H](CN(C)S(=O)(=O)c2cn(C)cn2)[C@@H](C)CN([C@@H](C)CO)C(=O)c2cc(NC(=O)NC3CCCCC3)ccc2O1 | 7.41%
O=C(c1ccccc1F)N1C[C@H]2[C@@H](c3ccccc31)[C@@H](CO)N2C(=O)c1ccc(F)cc1 | -13.2%

SMILES | CPE inhibition
COCCNC(=O)CSc1nc(N)c(NC(=O)c2ccco2)c(=O)[nH]1 | 96.9% (active)
COc1cccc(CNC(=O)C[C@H]2CC[C@@H](NC(C)=O)[C@@H](CO)O2)c1 | -0.331%
C[C@@H]1CN([C@@H](C)CO)C(=O)c2cccc(NC(=O)CCCCCC(=O)Nc3ccccc3N)c2O[C@H]1CN(C)C(=O)Nc1cccc2ccccc12 | 20.8% (active)
C[C@@H]1CN([C@H](C)CO)C(=O)c2cc(NS(=O)(=O)c3ccc(F)cc3)ccc2O[C@H]1CN(C)Cc1ccncc1 | -0.549%
C[C@@H]1CN([C@@H](C)CO)S(=O)(=O)c2ccc(Br)cc2O[C@H]1CN(C)S(=O)(=O)c1ccccc1 | -1.43%
CC(Oc1ccccc1)C(=O)Nc1c2c(nn1-c1ccccc1)CS(=O)C2 (stereo not drawn) | 2.29%
CC(C)NC(=O)N(C)C[C@H]1Oc2cc(-c3cncnc3)ccc2S(=O)(=O)N([C@@H](C)CO)C[C@H]1C | 12.5%
COc1ccccc1-c1cnc2c(c1)C(=O)N([C@H](C)CO)C[C@@H](C)[C@@H](CN(C)CC1CCCC1)O2 | 23.1%
Cc1cccc(-c2ccc([C@H]3[C@@H](CO)N4CCCCN(Cc5cncnc5)C[C@H]34)cc2)c1 | 5.45%
COc1ccc2c3c([nH]c2c1)[C@H](CO)N(C(=O)Nc1ccc(F)cc1)CC31CCN(C(=O)Nc2c(C)noc2C)CC1 | -3.75%
COc1ccc2c3c([nH]c2c1)[C@H](CO)N(Cc1cccc(F)c1)CC31CCN(Cc2ccccn2)CC1 | 5.05%
CCC(=O)N1CC2(C1)[C@H](c1ccccc1)[C@@H](CO)N2C(=O)c1ccccc1 | -0.875%
OC(CCl)CCl | 32.4% (active)
CCOC(=O)C1(Cc2ccccc2C)CCCN(C(=O)CCc2c(C)noc2C)C1 (stereo not drawn) | 49.6% (active)
Cc1noc(C)c1NC(=O)Nc1ccc2c(c1)C(=O)N([C@@H](C)CO)C[C@H](C)[C@H](CN(C)S(=O)(=O)c1cn(C)cn1)OCCCC[C@@H](C)O2 | -4.2%
COCC#Cc1ccc2c(c1)O[C@H](CN(C)C(=O)CN(C)C)[C@@H](C)CN([C@H](C)CO)S2(=O)=O | -5.36%
COCCN(C[C@H]1[C@H](c2ccccc2)[C@@H](CO)N1C(C)=O)C(=O)c1cccnc1 | -2.67%
CC(=O)NCCNC(=O)c1cc(-c2cccc3ccccc23)nc2ccccc12 | 2.13%
C[C@@H]1CN([C@H](C)CO)C(=O)c2cccc(NS(=O)(=O)c3ccc(F)cc3)c2O[C@@H]1CN(C)C(=O)Nc1ccc(F)cc1 | 10.9%
Cc1ccccc1S(=O)(=O)N1[C@@H](C#N)[C@H](c2ccccc2)[C@@H]1CO | 8.15%
CCS(=O)(=O)N1CC2(CN(Cc3cc(F)ccc3F)[C@@H](CO)c3c2c2ccc(OC)cc2n3C)C1 | -8.85%
CC1(C)S[C@@H]2[C@H](NC(=O)COc3ccccc3)C(=O)N2C1C(=O)OCc1ccccc1 (stereo partly drawn) | 9.26%
CC(C)(C)NC(=O)C(CCc1ccccc1)n1c(=O)c(-c2ccccc2)nc2ccccc21 (stereo not drawn) | 8.63%

SMILES | CPE inhibition
COc1ccc(-c2ccc(C3[C@@H]4CN(S(=O)(=O)c5cn(C)cn5)C[C@H]3N4)cc2)cc1 (stereo partly drawn) | 1.06%
CCCc1cc(=O)oc2cc(OCC(=O)Nc3ccc(CN4CCOCC4)cc3)c(Cl)cc12 | 2.98%
CS(=O)(=O)N1[C@H](C#N)[C@H](c2ccccc2-c2ccc(F)cc2)[C@@H]1CO | 29.1% (active)
O=C(C[C@@H]1CC[C@H](NS(=O)(=O)c2ccc(F)cc2)[C@@H](CO)O1)NCc1ccccc1F | 1.66%
CC(=O)c1ccc(S(=O)(=O)NCC2CCN(C(=O)C(=O)c3cccs3)CC2)cc1 | -2.02%
N#Cc1cccc(-c2ccc(C3[C@H]4CNC[C@@H]3N4Cc3cncnc3)cc2)c1 (stereo partly drawn) | -5.94%
O=C(N[C@@H]1C=C[C@@H](CC(=O)N2CCOCC2)O[C@H]1CO)c1ccccn1 | -8.41%
COc1ccccc1C(=O)Nc1ccc2c(c1)OC[C@@H](C)NC[C@H](C)[C@@H](OC)CN(C)C2=O | -3.53%
COc1ccc2c3c([nH]c2c1)[C@H](CO)N(Cc1ccccc1Cl)CC31CN(C(=O)C2CC2)C1 | 53.5% (active)
Cc1ccccc1S(=O)(=O)N1[C@H](C#N)[C@H](c2ccccc2)[C@@H]1CO | 119% (active)
C[C@@H]1CN([C@H](C)CO)C(=O)Cc2cc(NC(=O)Cc3ccccc3)ccc2O[C@H]1CN(C)S(=O)(=O)c1cccs1 | 1.69%
CCN(Cc1ccccc1)C(=O)CN1C(=S)NC(C)(C)CC1C (stereo not drawn) | 65.7% (active)
CO[C@H]1CN(C)C(=O)c2ccc(NS(=O)(=O)c3cn(C)cn3)cc2OC[C@H](C)N(C)C[C@H]1C | -10.1%
COc1ccc(NC(=O)N(C)C[C@H]2Oc3c(NC(=O)Nc4cccc5ccccc45)cccc3C(=O)N([C@@H](C)CO)C[C@H]2C)cc1 | 18.2%
COc1ccccc1-c1cn(CC[C@H]2CC[C@@H](NC(=O)CCN3CCCCC3)[C@@H](CO)O2)nn1 | -1.83%
COC(=O)C1=C(C)N(Cc2cccc(C(F)(F)F)c2)C(=NCc2ccccc2)NC1c1ccc(Cl)cc1 (stereo not drawn) | 27.3% (active)
Cc1ccc(S(=O)(=O)N(CCc2ccccc2)c2ccc3c(c2)C2CC3CCN2C(=O)OCc2ccccc2)cc1 (stereo not drawn) | -3.72%
COCc1cn(CC[C@H]2CC[C@@H](NC(=O)Nc3ccc(OC)cc3)[C@@H](CO)O2)nn1 | 0.762%
O=C(C[C@@H]1CC[C@H]2[C@@H](COC[C@H](O)CN2S(=O)(=O)c2ccc(F)cc2)O1)N[C@H]1CCN(Cc2ccccc2)C1 | 24.2% (active)
O=C(CN1CCOCC1)N1CCCCN2[C@H](CO)[C@H](c3ccc(-c4ccccc4)cc3)[C@@H]2C1 | 6.44%
C[C@H](CO)N1C[C@H](C)[C@@H](CN(C)S(=O)(=O)c2ccccc2)OCCCC[C@H](C)Oc2ccc(NC(=O)NC3CCCCC3)cc2C1=O | -3.62%
C[C@@H]1CCCCO[C@H](CN(C)S(=O)(=O)c2cn(C)cn2)[C@@H](C)CN([C@@H](C)CO)C(=O)c2cc(NC(=O)c3ccncc3)ccc2O1 | 1.9%
